± gives the standard deviation.
The sequences below were run on MILI (PIWIL2) piRISC loaded with piRNA #1 (26 nt) (assay: pre-steady-state target cleavage rate (min^-1); guide: piRNA #1 5'p-UGAGGUAGUAGGUUGUAUAGUAUCCA; MIWI and MILI are mouse PIWI proteins and EfPiwi is from a freshwater sponge; tags in brackets are library labels; higher = faster piRNA-guided slicing of the target). Details: auxiliary factor: 500 nM mouse GTSF1.
In short: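 A transcribed, DNA-blocked target RNA library (0.1 nM) and 1 nM active affinity-purified piRISC bearing one synthetic guide were incubated in HEPES–potassium acetate buffer at 33 °C for 0–8 or 0–960 min, either with or without 500 nM GTSF1 partner protein. Uncleaved targets were sequenced, normalised to depth and to weakly complementary targets, and pooled over three trials, with k3 capped at 0.0001 min^-1. The pre-steady-state cleavage rate was derived with a burst-and-steady-state fit.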

Sequence	pre-steady-state target cleavage rate
GGAGAGGAAAGUAUACAACCUACUACCUCA	0.0417 ± 0.0061
GGAGACCUAACUAUACAACCUACUACAUCA	0.0477 ± 0.014
GGAGUGGAUACUAUACAACCUACUACUCA	0.0385 ± 0.0084
GGAGACCAUACUAUACAACCUACUACGACA	0.16 ± 0.025
GGAGACCUCACUAUACAACCUACUACCUCA	0.252 ± 0.029
GGAGACCUAACUAUACAACAUACUACCUCA	0.0407 ± 0.0099
GGAGAGGAUACUAUACAACGUACUACGUCA	0.0115 ± 0.0029
GGAGACGAUAGAUUACAACCUACUACCUCA	0.0557 ± 0.011
GGAGACCAUAGAAUACAACCUACUACCUCA	0.0281 ± 0.0057
GGAGACGAUACUAUACAACCUAGCUACCUCA	0.0598 ± 0.0083
GGAGACGAACUAUACAACCUACUACCUCA	0.138 ± 0.012
GGAGACCAUACUAUCACAACCUACUACCUCA	0.136 ± 0.019
GGAGAGGUUUCUAUACAACCUACUACCUCA	0.14 ± 0.013
GGAGAGGAUACUAUACAACCAUCUACCUCA	0.00516 ± 0.0022
GGAGAGGAUACUAUACAAGCUUCUACCUCA	0.0253 ± 0.0037
GGAGACCUAACUAUACAACCUACUACCAGA	0.124 ± 0.035
GGAGAGAUACUAUACAACCUACUACCUCA	0.202 ± 0.017
GGAGACGAUACUAUACAACCUACUACGCUCA	0.19 ± 0.02
GGAGACGAUACUAUACAACUUACUACCUCA	0.0232 ± 0.0039
GGAGUGGAUAGUAUACAACCUAGUACCUCA	0.0556 ± 0.0099

Sequence	pre-steady-state target cleavage rate
GGAGACCUUAGAAUACAACCUACUACCUCA	0.011 ± 0.004
GGAGACGAUACUAUUCUACCUACUACCUCA	0.173 ± 0.012
GGAGACCAUAUCUAUACAACCUACUACCUCA	0.138 ± 0.015
GGAGAGGAUACUAUACAACCACUACCUCA	0.00782 ± 0.0025
GGAGACCUUACUAUACCACCUACUACCUCA	0.109 ± 0.014
GGAGACCAUACUAUACAACUUACUACCUCA	0.0165 ± 0.0023
GGAGAGGCUACUAUACAACCUACUACCUCA	0.182 ± 0.017
GGAGAGGAUACAAUACAACGUACUACCUCA	0.0139 ± 0.003
GGAGUGGAUACUAUAGAACCUACUACCUGA	0.0453 ± 0.0088
GGAGAGGAUACUAUACAUCCAACUACCUCA	0.0065 ± 0.0019
GGAGACCUAACUAUGCAACCUACUACCUCA	0.12 ± 0.013
GGAGAGGAAACUAUACAACCUAGUACCUCA	0.0133 ± 0.0079
GGAGACGAUACUAUACAACGCUACUACCUCA	0.00688 ± 0.0028
GGAGAGGAUCUAUACAACCUACUACCUCA	0.171 ± 0.013
GGAGAGGAUAGUAUACAACCUACUAGCUCA	0.00705 ± 0.0035
GGAGACCAUAACUAUACAACCUACUACCUCA	0.135 ± 0.0094
GGAGAGGAUACUAUACAACCUACAACCACA	0.00451 ± 0.0037
GGAGUGGUUACUAUACAACCAACUACCUCA	0.00796 ± 0.0019
GGAGAGGAUACUAUACAACCUUCUACCACA	0.00472 ± 0.0023
GGAGACCUAUCAAUACAACCUACUACCUCA	0.0355 ± 0.0083
